Assay results as given in PubChem BioAssay (NCATS).
Where “and” joins values, the source holds several entries; their conditions need not be identical. Identical values can stand only once. Inconclusive results are not listed. A call without a number means that no potency is given here. Some compounds were tested as several samples or in several runs, with calls that do not always agree. A number with no mark means an inactive call. Calls of active or inactive are those of the source. Calls come from the whole dose curve; as a rule, active = well fitted curve in the direction sought with a large enough effect; inconclusive = small, poorly fitted or top-dose-only effect, or another doubt; inactive = no such curve, though single readings can be large; an effect the other way counts as inactive or inconclusive.

Columns and labels:
[1] = tested on: MCC-13; assay: qHTS assay to identify novel small-molecules to repurpose for Merkel cell carcinoma treatment (AID 1296009); settings: MCC and control cell lines, CellTiter-Glo viability, 72 h; series mostly up to 46 µM; note: nearly all actives have a fitted effect of over 60% in size
Outline: (§1)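 After compound transfer in DMSO, plates were kept 72 hr at 37 degree celsius. Luminescent ATP signal from CellTiter-Glo served as viability measure, normalized against DMSO and no-cell controls.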

[2] = tested on: MCC-26; assay: as above; settings: MCC and control cell lines, CellTiter-Glo viability, 72 h; series mostly up to 46 µM
Outline: as §1

[3] = tested on: MKL-1; assay: as above; settings: MCC and control cell lines, CellTiter-Glo viability, 72 h; series mostly up to 46 µM
Outline: as §1

[4] = tested on: MKL-2; assay: as above; settings: MCC and control cell lines, CellTiter-Glo viability, 72 h; series mostly up to 46 µM
Outline: as §1

[5] = tested on: NIH3T3; assay: as above; settings: MCC and control cell lines, CellTiter-Glo viability, 72 h; at 44.8 µM (top of the series) unless noted
Outline: as §1

[6] = tested on: UISO; assay: as above; settings: MCC and control cell lines, CellTiter-Glo viability, 72 h; series mostly up to 46 µM
Outline: as §1

[7] = tested on: WaGa; assay: as above; settings: MCC and control cell lines, CellTiter-Glo viability, 72 h; series mostly up to 46 µM
Outline: as §1

[8] = tested on: C33A; assay: Primary qHTS to identify gynecologic anti-cancer compounds using libraries of approved drugs and bioactive compounds (AID 1345084); settings: Gynecologic cancer cell panel viability, ATPlite luminescence, 48 h; series mostly up to 57.5 µM; note: nearly all actives have a fitted effect of over 55% in size
Outline: (§2)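 Cytotoxicity screen measuring ATP content by luciferase luminescence. Each compound is applied at five concentrations for 48 h at 37 C with 5% CO2.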

[9] = tested on: CAOV3; assay: as above; settings: Gynecologic cancer cell panel viability, ATPlite luminescence, 48 h; series mostly up to 57.5 µM
Outline: as §2

[10] = tested on: CASKI; assay: as above; settings: Gynecologic cancer cell panel viability, ATPlite luminescence, 48 h; series mostly up to 57.5 µM
Outline: as §2

[11] = tested on: Es-2; assay: as above; settings: Gynecologic cancer cell panel viability, ATPlite luminescence, 48 h; series mostly up to 57.5 µM
Outline: as §2

[12] = tested on: HeLa; assay: as above; settings: Gynecologic cancer cell panel viability, ATPlite luminescence, 48 h; series mostly up to 57.5 µM
Outline: as §2

[13] = tested on: Hek293T; assay: as above; settings: Gynecologic cancer cell panel viability, ATPlite luminescence, 48 h, control line for the selectivity index; series mostly up to 57.5 µM
Outline: as §2

[14] = tested on: JEG-3; assay: as above; settings: Gynecologic cancer cell panel viability, ATPlite luminescence, 48 h; series mostly up to 57.5 µM
Outline: as §2

[15] = tested on: OV90; assay: as above; settings: Gynecologic cancer cell panel viability, ATPlite luminescence, 48 h; series mostly up to 57.5 µM
Outline: as §2

[16] = tested on: PA-1; assay: as above; settings: Gynecologic cancer cell panel viability, ATPlite luminescence, 48 h; series mostly up to 57.5 µM
Outline: as §2

[17] = tested on: SKOV3; assay: as above; settings: Gynecologic cancer cell panel viability, ATPlite luminescence, 48 h; series mostly up to 57.5 µM
Outline: as §2

[18] = tested on: Tov-21-G; assay: as above; settings: Gynecologic cancer cell panel viability, ATPlite luminescence, 48 h; series mostly up to 57.5 µM
Outline: as §2

[19] = tested on: Tov112D; assay: as above; settings: Gynecologic cancer cell panel viability, ATPlite luminescence, 48 h; series mostly up to 57.5 µM
Outline: as §2

[20] = Drug repurposing screens with cells derived from glioblastoma tumor samples (AID 1345199); settings: GBM patient neurospheres viability, ATP luminescence, 48 h; note: nearly all actives have a fitted effect of over 40% in size; note: potency is the fitted concentration of half-maximal effect
Outline: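 Four patient lines of CD133+ GBM neurospheres were screened at several concentrations; hits were retested in those lines plus three slower-growing GBM lines, using 48-hour treatment and ATP-based viability.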

[21] = at 45.9 µM (top of the series), tumour line B
[22] = at 45.9 µM (top of the series), tumour line D
[23] = at 46.1 µM (top of the series), tumour line C
[24] = at 20 µM (top of the series), tumour line C
[25] = at 21.2 µM (top of the series), tumour line B
[26] = at 21.2 µM (top of the series), tumour line D
[27] = at 21.3 µM (top of the series), tumour line A

CCCCS(=O)(=O)N[C@@H](Cc1ccc(OCCCCC2CCNCC2)cc1)C(=O)O
Potency [1]: inactive | Potency [2]: inactive | Potency [3]: inactive | Potency [4]: inactive | outcome [5]: inactive | Potency [6]: inactive | Potency [7]: inactive | Potency [8]: inactive | Potency [9]: inactive | Potency [10]: inactive | Potency [11]: inactive | Potency [12]: inactive | Potency [13]: inactive | Potency [14]: inactive | Potency [15]: inactive | Potency [16]: inactive | Potency [17]: inactive | Potency [18]: inactive | Potency [19]: inactive | activity, negative = cell killing [20, 21]: -17.7% | activity, negative = cell killing [20, 22]: -22% | activity, negative = cell killing [20, 23]: -12.3% | Potency ([20]; tumour line A): 11.2 µM (active)

NCCc1ccn[nH]1
Potency [1]: inactive | Potency [2]: inactive | Potency [3]: inactive | Potency [4]: inactive | Potency [6]: inactive | Potency [7]: inactive | Potency [8]: inactive | Potency [9]: inactive | Potency [10]: inactive | Potency [11]: inactive | Potency [12]: inactive | Potency [13]: inactive | Potency [14]: inactive | Potency [15]: inactive | Potency [16]: inactive | Potency [18]: inactive | Potency [19]: inactive | activity, negative = cell killing [20, 24]: -4.24% | activity, negative = cell killing [20, 25]: -2.24% | activity, negative = cell killing [20, 26]: 2.99% | activity, negative = cell killing [20, 27]: -21.3%

Cc1ccnc(NS(=O)(=O)c2ccc(N)cc2)n1
Potency [1]: inactive | Potency [2]: inactive | Potency [3]: inactive | Potency [4]: inactive | Potency [6]: inactive | Potency [7]: inactive | Potency [8]: inactive | Potency [9]: inactive | Potency [10]: inactive | Potency [11]: inactive | Potency [12]: inactive | Potency [13]: inactive | Potency [14]: inactive | Potency [15]: inactive | Potency [16]: inactive | Potency [17]: inactive | Potency [18]: inactive | Potency [19]: inactive | activity, negative = cell killing [20, 24]: -10.2% | activity, negative = cell killing [20, 25]: -5.77% | activity, negative = cell killing [20, 26]: -5.49% | activity, negative = cell killing [20, 27]: -16.8%

CNC(=O)CN(CCN(CCN(CC(=O)[O-])CC(=O)NC)CC(=O)[O-])CC(=O)[O-].O.[Gd+3]
Potency [1]: inactive | Potency [2]: inactive | Potency [3]: inactive | Potency [4]: inactive | Potency [6]: inactive | Potency [7]: inactive | Potency [8]: inactive | Potency [9]: inactive | Potency [10]: inactive | Potency [11]: inactive | Potency [12]: inactive | Potency [13]: inactive | Potency [14]: inactive | Potency [15]: inactive | Potency [16]: inactive | Potency [17]: inactive | Potency [18]: inactive | Potency [19]: inactive | activity, negative = cell killing [20, 21]: 8.28% and -4.12% | activity, negative = cell killing [20, 22]: 7.83% and 10.5% | activity, negative = cell killing ([20]; at 46 µM (top of the series), tumour line A): -5.02% | activity, negative = cell killing [20, 23]: -11.8% and -0.805% | Potency ([20]; tumour line A): 35.5 µM (active)

CC1(C)O[C@@H]2C[C@H]3[C@@H]4C[C@H](F)C5=CC(=O)C=C[C@]5(C)[C@H]4[C@@H](O)C[C@]3(C)[C@]2(C(=O)CO)O1
Potency [1]: inactive | Potency [2]: inactive | Potency [3]: inactive | Potency [4]: inactive | Potency [6]: inactive | Potency [7]: inactive | Potency [8]: inactive | Potency [9]: inactive | Potency [10]: inactive | Potency [11]: inactive | Potency [12]: inactive | Potency [13]: inactive | Potency [14]: inactive | Potency [15]: inactive | Potency [16]: inactive | Potency [17]: inactive | Potency [18]: inactive | Potency [19]: inactive | activity, negative = cell killing [20, 24]: 3.76% | activity, negative = cell killing [20, 25]: 2.57% | activity, negative = cell killing [20, 26]: -8.48% | activity, negative = cell killing [20, 27]: 19%
